# Measured values: PubChem BioAssay (NCATS)
# Values joined by “and” are separate entries in the source; they are usually repeats but may differ in a detail not shown here. Equal entries are not always repeated. A number with no mark means an inactive call. Results filed as inconclusive are left out. Some compounds were tested as several samples or in several runs, with calls that do not always agree. Active and inactive are the calls of the source. Calls follow the shape of the dose curve; as a rule, active = well fitted curve in the direction sought with a large enough effect; inconclusive = small, poorly fitted or top-dose-only effect, or another doubt; inactive = no such curve, though single readings can be large; an effect the other way counts as inactive or inconclusive.
# Target: Cytochrome P450 3A4 (Homo sapiens) (UniProt P08684)
# Sequence (P08684 whole entry, looked up): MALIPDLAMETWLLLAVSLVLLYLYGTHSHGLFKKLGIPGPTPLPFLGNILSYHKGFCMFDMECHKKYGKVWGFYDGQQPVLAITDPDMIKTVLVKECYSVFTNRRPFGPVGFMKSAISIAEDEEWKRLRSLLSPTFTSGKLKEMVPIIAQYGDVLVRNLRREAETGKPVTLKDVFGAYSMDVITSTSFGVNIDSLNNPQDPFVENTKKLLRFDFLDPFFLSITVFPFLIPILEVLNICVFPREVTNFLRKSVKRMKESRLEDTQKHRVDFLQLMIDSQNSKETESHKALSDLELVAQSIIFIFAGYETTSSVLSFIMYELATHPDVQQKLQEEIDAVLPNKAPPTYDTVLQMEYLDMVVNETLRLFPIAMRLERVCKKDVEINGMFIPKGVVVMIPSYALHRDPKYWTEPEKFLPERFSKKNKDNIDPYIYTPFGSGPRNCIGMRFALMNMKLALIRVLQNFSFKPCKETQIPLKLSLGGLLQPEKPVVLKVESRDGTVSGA
# Assay: qHTS Assay for Inhibitors and Substrates of Cytochrome P450 3A4 (AID 884); also: % is scaled to controls: 0 for no effect and ±100 for the full control effect; nearly all actives have a fitted effect of over 50% in size
# Settings: recombinant CYP3A4, Luciferin-PPXE luminescence; series mostly up to 57.1 µM; activity change, negative = inhibition: at the top concentration
# Outline: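 20 nM human CYP3A4 with 25 uM Luciferin-PPXE (at KM) in 200 mM KPO4, preincubated 10 min with compound; NADPH regeneration started a 60 min RT reaction. Luciferin detected by luminescence, normalized to 57 uM ketoconazole as full inhibition.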
SMILES,"activity change, negative = inhibition",outcome
CCOC(=O)c1ncn2c1CN(C)C(=O)c1cc(F)ccc1-2,-5.3%,
NCCCCCC(=O)O,-6.43%,
CN(C)CCC=C1c2ccccc2C=Cc2ccccc21,-40.2%,
COc1cc2nc(N3CCN(C(=O)c4ccco4)CC3)nc(N)c2cc1OC,,inactive
CC[C@@]1(O)C(=O)OCc2c1cc1n(c2=O)Cc2cc3c(CN(C)C)c(O)ccc3nc2-1,-9.19%,
Cc1cn([C@H]2C=C[C@@H](CO)O2)c(=O)[nH]c1=O,,inactive

# Target: Cytochrome P450 3A4 (Homo sapiens) (UniProt P08684)
# Assay: qHTS Assay for Activators of Cytochrome P450 3A4 (AID 885); also: nearly all actives have a fitted effect of over 65% in size; also: potency is read from the fitted curve at half-maximal effect
# Settings: recombinant CYP3A4, Luciferin-PPXE luminescence, 60 min; series mostly up to 57.1 µM; activity change, positive = activation: at the top concentration
# Outline: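 Steps: enzyme/substrate mix dispensed; compound added, 10 min RT; NADPH regeneration solution added, 60 min RT; luciferin detection buffer stops reaction; 20 min later luminescence measured.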
SMILES,Potency,"activity change, positive = activation"
Cc1cc(C(C)(C)C)c(O)c(C)c1CC1=NCCN1,inactive,
O=c1c(O)c(-c2ccc(O)c(O)c2)oc2cc(O)cc(O)c12,,-74.4%
COc1cc2nc(N3CCN(C(=O)c4ccco4)CC3)nc(N)c2cc1OC,12.6 µM (active),
Cn1ccc2cc3c(cc21)CCN3C(=O)Nc1cccnc1,,-83.5%
Cc1cc(C(C)(C)C)cc(C)c1CC1=NCCN1,,-32.2%

# Target: Cytochrome P450 2D6 (Homo sapiens) (UniProt P10635)
# Sequence (P10635 whole entry, looked up): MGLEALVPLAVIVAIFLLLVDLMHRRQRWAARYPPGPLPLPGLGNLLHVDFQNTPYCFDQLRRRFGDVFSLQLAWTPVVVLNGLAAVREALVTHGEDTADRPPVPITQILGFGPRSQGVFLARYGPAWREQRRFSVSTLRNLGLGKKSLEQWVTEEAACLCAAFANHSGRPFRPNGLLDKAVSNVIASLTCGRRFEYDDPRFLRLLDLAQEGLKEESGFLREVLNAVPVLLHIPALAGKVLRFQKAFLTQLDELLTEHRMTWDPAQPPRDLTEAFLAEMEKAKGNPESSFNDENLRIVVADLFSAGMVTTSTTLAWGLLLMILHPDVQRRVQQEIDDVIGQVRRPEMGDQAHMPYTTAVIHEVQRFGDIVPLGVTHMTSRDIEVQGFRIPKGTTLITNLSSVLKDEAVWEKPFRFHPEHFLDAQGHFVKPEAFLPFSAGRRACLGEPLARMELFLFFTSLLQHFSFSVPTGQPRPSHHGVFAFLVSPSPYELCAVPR
# Assay: qHTS Assay for Inhibitors and Substrates of Cytochrome P450 2D6 (AID 891); also: nearly all actives have a fitted effect of over 60% in size; also: potency is read from the fitted curve at half-maximal effect;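 as to activity change, negative = inhibition: luciferin methyl ether substrate demethylated by CYP2D6 with NADPH regeneration; % is scaled to controls: 0 for no effect and ±100 for the full control effect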
# Settings: recombinant CYP2D6, luciferin-ME EGE luminescence; series mostly up to 57.1 µM; activity change, negative = inhibition: at the top concentration
# Outline: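 Human CYP2D6 (5 nM) with 30 uM Luciferin-ME EGE (at Km) in 100 mM KPO4, compound preincubated 10 min, then NADPH regeneration system for 60 min at room temperature. Luciferin read by luminescence; normalized to 1.43 uM quinidine.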
SMILES,"activity change, negative = inhibition",Potency,outcome
CCOC(=O)c1ncn2c1CN(C)C(=O)c1cc(F)ccc1-2,22.5%,,
Cc1cc(C(C)(C)C)c(O)c(C)c1CC1=NCCN1,,3.98 µM (active) and 39.8 nM (active),
O=c1c(O)c(-c2ccc(O)c(O)c2)oc2cc(O)cc(O)c12,7.44%,,
CN(C)CCC=C1c2ccccc2C=Cc2ccccc21,,6.31 µM (active),
COc1cc2nc(N3CCN(C(=O)c4ccco4)CC3)nc(N)c2cc1OC,-6.57%,,
OCCN(CCO)c1nc(N2CCCCC2)c2nc(N(CCO)CCO)nc(N3CCCCC3)c2n1,,12.6 µM (active) and 10 µM (active),inactive
CN1CCN(CCCN2c3ccccc3Sc3ccc(Cl)cc32)CC1,,398 nM (active) and 794 nM (active),
Cc1cc(C(C)(C)C)cc(C)c1CC1=NCCN1,,3.98 µM (active),

# System: not listed separately
# Assay: Confirmation and Secondary Assay for Modulators of Hemoglobin Beta Chain Splicing at IVS2 654 locus (AID 910);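 also: HeLa cells stably carrying EGFP split by mutant beta-globin IVS2-654 intron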;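 also: potency is read from the fitted curve at half-maximal effect; potency of activators that raise GFP signal by restoring correct splicing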; as to activation (splicing correction): % of control where 0% means no effect
# Settings: HeLa EGFP-654 splicing reporter, GFP fluorescence, 48 h; series mostly up to 46.1 µM; activation (splicing correction): at the top concentration
# Outline: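 HeLa cells stably expressing EGFP interrupted by β-globin IVS2-654 intron, seeded overnight in Opti-MEM/2% FCS, then treated 2 days at 37 °C. Restored splicing read as total peak GFP intensity per well by laser scanning cytometry (488 nm excitation, 500–520 nm emission); 500 nM antisense PNA as control.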
SMILES,activation (splicing correction),Potency
CN1CCN(C2=Nc3cc(Cl)ccc3Nc3ccccc32)CC1,-2.18%,
Cc1cc(C(C)(C)C)c(O)c(C)c1CC1=NCCN1,-3%,
Cc1ccc(C(=O)Nc2ccc(S(=O)(=O)O)c3cc(S(=O)(=O)O)cc(S(=O)(=O)O)c23)cc1NC(=O)c1cccc(NC(=O)Nc2cccc(C(=O)Nc3cc(C(=O)Nc4ccc(S(=O)(=O)O)c5cc(S(=O)(=O)O)cc(S(=O)(=O)O)c45)ccc3C)c2)c1,3.2% [at 38.3 µM],
O=c1c(O)c(-c2ccc(O)c(O)c2)oc2cc(O)cc(O)c12,7.7% [at 38.3 µM],
CN(C)C(=O)C(CCN1CCC(O)(c2ccc(Cl)cc2)CC1)(c1ccccc1)c1ccccc1,1.8%,
CNCCCC12CCC(c3ccccc31)c1ccccc12,-1.51%,
O=C1c2c(O)ccc(O)c2C(=O)c2c(NCCNCCO)ccc(NCCNCCO)c21,-2.84%,
NCCCCCC(=O)O,5.45%,
OCCN1CCN(CCCN2c3ccccc3Sc3ccc(C(F)(F)F)cc32)CC1,-6.93%,
CN(C)CCOC(c1ccccc1)c1ccccc1,6.46%,
NCCc1cnc[nH]1,-1.26%,
CN(C)CCC=C1c2ccccc2C=Cc2ccccc21,1.6%,
CN(C)c1nc(N(C)C)nc(N(C)C)n1,2.63%,
OCCN(CCO)c1nc(N2CCCCC2)c2nc(N(CCO)CCO)nc(N3CCCCC3)c2n1,-5.84%,
CN1CCN(CCCN2c3ccccc3Sc3ccc(Cl)cc32)CC1,-9.82%,
NC12CC3CC(CC(C3)C1)C2,0.703%,
CC[C@@]1(O)C(=O)OCc2c1cc1n(c2=O)Cc2cc3c(CN(C)C)c(O)ccc3nc2-1,,12.6 µM (active)
O=C(c1ccc(F)cc1)C1CCN(CCn2c(=O)[nH]c3ccccc3c2=O)CC1,-0.332% [at 38.3 µM],
Cn1cnc2c1c(=O)[nH]c(=O)n2C,-0.752%,
CN(C)C(=N)N=C(N)N,0.937%,
O=C(CCCN1CCC(O)(c2ccc(Cl)cc2)CC1)c1ccc(F)cc1,1.12%,
NC(=O)NO,2.41%,
Cc1cc(C(C)(C)C)cc(C)c1CC1=NCCN1,-2.38%,
